# Screening data from PubChem.
# Rab9 prom act – qHTS Assay for Rab9 Promoter Activators; Huh7 Rab9 promoter-luciferase reporter, luminescence, 24 h; hit rate 2.8% among 320,000; Potency, µM (titrated, usually from 9.22 µM), for the others: top-dose activation, negative = inhibition, most hits filed as activators; also: % of control where 0% means no effect; nearly all actives have a fitted effect of over 60% in size
#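 Using Huh7 cells stably transfected with Rab9 promoter–luciferase, compounds were incubated 24 h at 37 °C, 5% CO2; luciferase luminescence was read 10 min after reagent addition.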
# KinaseGlo FLuc – Counterscreen for Luciferase (Kinase-Glo TM) Inhibition; Kinase-Glo luciferase, ATP luminescence, 8 min; Luciferin 4-monooxygenase (Photuris pensylvanica), Q27757; hit rate 0.28% among 200,000; Potency, µM (top dose mostly 38.3 µM), for the others: at the top dose activity change, negative = inhibition, usual class: inhibitors; also: % is scaled to controls: 0 for no effect and ±100 for the full control effect; nearly all actives have a fitted effect of over 60% in size
#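 Recombinant Kinase-Glo luciferase, 10 uM ATP (linear range), luciferin; imidazole pH 7.2 / KCl / MgCl2 / Tween / BSA buffer; 8 min RT; luminescence.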
# ELG1 genotoxic – qHTS screen for small molecules that induce genotoxicity in human embryonic kidney (HEK293T) cells expressing luciferase-tagged ELG1. HEK293T ELG1-luciferase reporter, luminescence, 16 h. Potency, µM (top dose mostly 46 µM), inactives show at the highest dose activity change, positive = activation, most hits filed as activators. hit rate 1.3% among 330,000. AID 504466, 2011; also: % of control where 0% means no effect; nearly all actives have a fitted effect of over 60% in size
#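 Reporter readout depends on ELG1 protein level, which increases with genetic stress. After 16 hr compound exposure at 37 °C, luciferase activity was quantified using ONE-Glo.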
# FLuc modulator – qHTS profiling assay for firefly luciferase inhibitor/activator using purifed enzyme and Km concentrations of substrates (counterscreen for miR-21 project) | Luciferin 4-monooxygenase (Photinus pyralis), P08659 | purified FLuc, Km substrates, luminescence inhibition | Potency, µM (doses to about 57.5 µM), for inactives: at the top dose activity change, negative = inhibition, hits mostly inhibitors | hit rate 6.9% among 360,000 | AID 588342, 2011;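 also: plate controls were vehicle for no effect and reference inhibitor for full effect; nearly all actives have a fitted effect of over 55% in size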
# Target sequence (P08659 whole entry, looked up): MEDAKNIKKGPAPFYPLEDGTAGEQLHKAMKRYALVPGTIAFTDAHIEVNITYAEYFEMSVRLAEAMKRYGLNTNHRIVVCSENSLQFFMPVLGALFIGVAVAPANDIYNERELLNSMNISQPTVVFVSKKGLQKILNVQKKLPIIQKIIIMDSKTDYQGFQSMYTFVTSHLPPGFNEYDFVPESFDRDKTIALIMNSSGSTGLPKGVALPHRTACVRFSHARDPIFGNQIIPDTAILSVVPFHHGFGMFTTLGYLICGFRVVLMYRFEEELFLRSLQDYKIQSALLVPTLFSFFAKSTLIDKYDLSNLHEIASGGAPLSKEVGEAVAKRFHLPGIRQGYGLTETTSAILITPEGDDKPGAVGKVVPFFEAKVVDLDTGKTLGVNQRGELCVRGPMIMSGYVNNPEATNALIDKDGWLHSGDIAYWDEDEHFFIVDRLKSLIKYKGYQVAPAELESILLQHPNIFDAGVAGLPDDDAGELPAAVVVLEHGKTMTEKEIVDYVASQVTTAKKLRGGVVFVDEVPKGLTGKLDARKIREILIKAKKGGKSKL
#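 Purified P. pyralis luciferase, 10 nM final, with Km-level 10 uM D-luciferin and 10 uM ATP in 50 mM Tris acetate pH 7.5, 10 mM Mg acetate, 0.01% Tween-20, 0.05% BSA; 6-point qHTS titration about 60 µM downward; luminescence read.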
# SMN2 splice up – qHTS Assay for Enhancers of SMN2 Splice Variant Expression | HEK293 SMN2-luciferase splicing reporter, luminescence, 30-36 h | Potency, µM (titrated, usually from 46.1 µM), without a hit: at the highest dose activity change, positive = activation, actives largely listed as activators | hit rate 2.8% among 210,000 | AID 1458, 2008; also: % of control where 0% means no effect; nearly all actives have a fitted effect of over 55% in size
#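 HEK293 cells carry an SMN2 minigene-luciferase reporter in which exon 7 inclusion puts luciferase in frame. Cells were seeded at 2000 cells/well, attached for 10-12 hours, then exposed to compounds for 30-36 hours at 37C before ONE-Glo luminescence.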
# NPC1 promoter act – qHTS Assay for NPC1 Promoter Activators; hit rate 2.4% among 320,000; Huh7 NPC1 promoter luciferase reporter, 24 h; AID 485313, 2010; Potency, µM (top dose mostly 9.22 µM), for inactives: top-dose activation, usual class: activators; also: % of control where 0% means no effect; nearly all actives have a fitted effect of over 60% in size
#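 Huh7 cells stably carrying NPC1 promoter–luciferase, plated in Opti-MEM with 10% FBS for 2 h, were exposed to compound in DMSO for 24 h at 37 °C; luciferase reagent was added for 10 min and luminescence read.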
# The depositor's hits bear a star; ? = inconclusive; . = no result given; [ ] = remark or other dose. Most compounds without a hit are left out; they make up all but 7.5% or so of the library. Calls follow the shape of the dose curve; as a rule, active = well fitted curve in the direction sought with a large enough effect; inconclusive = small, poorly fitted or top-dose-only effect, or another doubt; inactive = no such curve, though single readings can be large; an effect the other way counts as inactive or inconclusive. Potency is read from the fitted curve at half-maximal effect.
SMILES,Rab9 prom act,KinaseGlo FLuc,ELG1 genotoxic,FLuc modulator,SMN2 splice up,NPC1 promoter act
CC(=O)N1CC[C@H]2CC(=O)CC[C@@]21C,.,0%[39.9 µM],.,.,.,.
COc1cccc(Nc2nc(-c3cccnc3)cs2)c1,?,.,?,4.8µM*,.,?
CCOC(=O)c1sc(N)c(C(=O)OCC)c1C,?,.,?,21µM*,.,?
CCN(CC)S(=O)(=O)c1nnc(NC(=O)c2ccc(Br)cc2)s1,.,.,.,-7%,.,.
COCCc1ccc(OC[C@H](O)CNC(C)C)cc1,.,3%[17.1 µM],.,.,2%[20.6 µM],.
COc1ccc(-c2cc(C(=O)O)nc3ccc4ccccc4c23)cc1OC,3%,9%,5%,4.3µM*,15%,10%
Cc1ccc(CN2CCN(/N=C/c3ccc(O)c(O)c3)CC2)cc1,-1%,.,17%,-10%,.,-13%
COc1ccc(/C=N/N=C2/NC(=O)C(CC(=O)O)S2)cc1OS(=O)(=O)c1ccccc1 (stereo not drawn),-7%,2%,1%,?,3%,-1%
O=C(O)c1ccc(Nc2nc(-c3cc4ccccc4oc3=O)cs2)cc1O,2%,1%,9%,4.8µM*,1%,8%
CC(C)CCNC(=O)c1cn(C)c2ccc(S(=O)(=O)N3CCOCC3)cc2c1=O,.,.,.,-6%,-1%,.
C(=C\c1ccco1)/c1nc2ccccc2[nH]1,0.63µM*,13µM*,?,1.9µM*,.,3.5µM*
CCc1nnc(NS(=O)(=O)c2ccc(NC(=O)/C=C/c3ccccc3Cl)cc2)s1,-15%,3%,0%,19µM*,9%,0%
O=C(CCC1CCCC1)Nc1ccc(Br)cn1,2.2µM*,3%,20%,-4%[2.3 µM],?,?
Cc1cc(Cl)ccc1OCC(=O)Nc1cccc(S(=O)(=O)N2CCCC2)c1,-3%,.,-5%,9.5µM*,.,-4%
CCc1ccccc1NC(=O)C1CCN(c2nc3ccccc3[nH]2)CC1,.,.,.,6%,.,.
O=c1oc2ccccc2n1CSc1nc2ccccc2s1,4µM*,-2%,?,12µM*,14%,2.8µM*
O=C(Nc1ccc(Cl)cc1Cl)c1cc(S(=O)(=O)NCc2ccc3c(c2)OCO3)ccc1F,.,.,.,-1%,.,.
O=C(Cc1c(Cl)cccc1Cl)OCc1ccccn1,25%,.,23µM*,?,.,25%
CCc1nn2c(=O)cc(COC(=O)c3cccc(NC(=O)c4cccs4)c3)nc2s1,.,.,.,2%,.,.
COc1ccc(Cl)cc1NC(=O)N1CCN(Cc2cc(=O)n3nc(-c4ccccc4)sc3n2)CC1,.,.,.,0%,.,.
Cc1ccc(/C=C/C(=O)Nc2cc(S(N)(=O)=O)ccc2O)cc1,17%,-2%,1%,15µM*,2%,4%
COc1ccc(N)c2c1C(=O)c1ccccc1C2=O,?,-17%,?,24µM*,?,23%
N/C(=N\OC(=O)/C=C/c1ccccc1Cl)c1ccccn1,0.28µM*,?,?,0.6µM*,?,0.5µM*
CCOc1ccc(-c2cc(NC(=O)Nc3ccccc3Cl)c(C(=O)OC)s2)cc1,.,.,.,8.5µM*,29%,.
Cc1ccc(CSc2ncc(Cl)c(C(=O)Nc3nnc(C)s3)n2)cc1,.,.,.,15µM*,-4%,.
Cc1ccccc1C(=O)Oc1ccc2ccc(O)cc2c1,-3%,.,5.8µM*,6.7µM*,.,?
COc1ccc(Cl)cc1C(=O)NCC(c1ccc(N(C)C)cc1)N1CCOCC1 (stereo not drawn),.,.,.,-12%,.,.
N#Cc1ccccc1COC(=O)c1ccc2c(c1)OCO2,?,.,15%,?,.,?
CCOC(=O)c1cn[nH]c1NC(=S)Nc1ccc(Cl)cc1,0.32µM*,.,?,0.38µM*,.,0.32µM*
